For 39 compounds, Inhibition results are on record in ChEMBL document CHEMBL4513146, “CO-ADD screening of Karazin Kharkiv National University (Ukraine) compounds”.

The structures appear in SMILES notation. Measured potencies and affinities stand elsewhere.

The test system of this assay is Cryptococcus neoformans. To be noted: Concentration 32 ug.mL-1; ASSAY_TEST Inhibition of Fungal Growth; detection method Resazurin; Absorption (OD600-OD570); plate type 384well; NBS; CORNING #3640. On the technique in general: The colour change of resazurin is a common sign of viable cells or microbes.
For orientation: Inhibition means the change of the read-out against control, counted positive when it falls. As for `COC(=O)c1ccc(NC(=O)Cn2nc3c(Oc4ccccc4)nccn3c2=O)cc1`, the Inhibition is on record as -10.09%. To `COc1ccc(-c2cc3c4nn(CC(=O)Nc5cc(OC)cc(OC)c5)c(=O)n4ccn3n2)cc1` belongs -18.18%; to `COc1ccccc1-n1ccn2c(SCC(=O)NCc3ccc(Cl)cc3)nnc2c1=O`, -6.31%; to `CCc1ccc(N(Cc2ccccc2)S(=O)(=O)c2cccn3c(C)nnc23)cc1`, -9.98%. To `Cc1ccc(Sc2nccn3c(=O)n(CC(=O)Nc4ccc(Br)cc4C)nc23)c(C)c1` belongs -17.66%; to `O=c1c2nnc(SCc3ccccc3Cl)n2ccn1-c1ccc(F)cc1`, -9%. To `Cc1ccc(NC(=O)Cn2nc3c(Oc4ccccc4)nccn3c2=O)c(Cl)c1` belongs -4%; to `COc1cccc(-n2ccn3c(SCC(=O)Nc4ccc5c(c4)OCCO5)nnc3c2=O)c1`, -26.1%.

With `CCc1nnc2c(S(=O)(=O)N(Cc3cccc(OC)c3)c3ccccc3)cccn12`, the Inhibition is -9.71%.

With `Cc1ccc(-c2ccc3nn(Cc4nc(-c5ccc(Cl)cc5)no4)c(=O)n3n2)cc1`, the Inhibition is -7.02%. In the case of `COc1cc(NC(=O)Cn2nc3c(Oc4ccccc4)nccn3c2=O)cc(OC)c1`, the Inhibition is -7.5%.

Turning to `O=C(Cn1nc2c(N3CCN(c4ccccc4)CC3)nccn2c1=O)Nc1ccc2c(c1)OCO2`, the Inhibition is -7.4%. To `O=C(CSc1nnc2c(=O)n(-c3ccccc3)ccn12)Nc1ccc(Cl)cc1` belongs -17.38%. With `Cc1cccc(Oc2nc3ccccc3n3c(=O)n(CC(=O)Nc4ccc5c(c4)OCCO5)nc23)c1C`, the Inhibition is on record as -31.77%. To `COc1cccc(-n2ccn3c(SCC(=O)N4CCN(c5ccccc5F)CC4)nnc3c2=O)c1` belongs -10.18%; to `O=C(CSc1nnc2c(=O)n(-c3ccccc3)ccn12)Nc1cc(F)ccc1F`, -15%.

Take `Cc1ccc(-c2ccc3nn(Cc4ccc5c(c4)OCO5)c(=O)n3n2)cc1C`: the Inhibition was -18.91%.

In the case of `CC(C)c1nnc2c(=O)n(CC(=O)Nc3ccc(Cl)cc3)c3ccccc3n12`, the Inhibition is -17.29%. In the case of `COc1ccc(NC(=O)Cn2nc3c(Sc4ccccc4)nc4ccccc4n3c2=O)cc1Cl` it was -17.25%. To `Cc1ccc(-c2ccc3nn(CC(=O)N4CCN(c5ccccc5)CC4)c(=O)n3n2)cc1C` belongs -5.58%; to `COc1ccccc1-n1ccn2c(SCC(=O)Nc3ccc(C)cc3Cl)nnc2c1=O`, -11.35%; to `O=C(Cn1nc2c(Sc3ccccc3)nccn2c1=O)Nc1ccc2c(c1)OCO2`, -5.13%. Consider `CCCCc1ccc(NC(=O)Cn2c(=O)c3nnc(C(C)C)n3c3ccccc32)cc1`, for which the Inhibition was -30.75%. `CCc1cccc(NC(=O)CSc2nnc3c(=O)n(-c4ccccc4)ccn23)c1`: the Inhibition is on record as -15.51%.

With `CCc1ccc(N(Cc2ccccc2F)S(=O)(=O)c2cccn3c(C)nnc23)cc1`, the Inhibition was -9.4%. To `CCCCn1c(=O)c2sccc2n2c(CCC(=O)NCCC34CC5CC(CC(C5)C3)C4)nnc12` belongs -18.41%; to `CCCCN(CC)c1ccc2nnc(CCc3nc(-c4ccc(Br)cc4)no3)n2n1`, -10.77%; to `CCCN(C)c1nccn2c(=O)n(CC(=O)Nc3cccc(C(C)=O)c3)nc12`, -8.37%. To `N#Cc1cccc(NC(=O)CSc2nnc3c4cc(-c5ccccc5)nn4ccn23)c1` belongs -14.96%; to `Cc1cc(C)c(NC(=O)Cn2nc3ccc(SC4CCCCC4)nn3c2=O)c(C)c1`, -14.71%. To `CCOc1ccccc1CNC(=O)CCc1nnc2ccc(-c3ccc(C)cc3)nn12` belongs -5.38%; to `CCCCN(C)c1ccc2nnc(CCc3nc(-c4cccc(Br)c4)no3)n2n1`, -17.7%. As for `Cc1ccc(Cn2c(=O)c3ccc(C(=O)NC4CCCC4)cc3n3c(=O)n(CC#N)nc23)cc1`, the Inhibition is -4.65%. In the case of `Cc1ccccc1NC(=O)Cn1nc2ccc(SC3CCCCC3)nn2c1=O` it was -16.32%; in that of `COc1ccc(NC(=O)c2ccc3nn(CC(=O)Nc4ccc(C(F)(F)F)cc4)c(=O)n3c2)cc1`, -2.75%; in that of `Cc1cc2nn(CC(=O)Nc3cc(F)ccc3C)c(=O)n2c(Nc2ccc(C)c(F)c2)n1`, -7.37%. To `O=C(Cn1nc2ccc(SCc3ccc(Cl)cc3)nn2c1=O)NC1CCCCC1` belongs -27.33%; to `Cc1cc(Br)ccc1NC(=O)Cn1nc2c(Sc3ccccc3)nccn2c1=O`, -7.39%; to `COc1ccccc1NC(=O)Cn1c(=O)c2nnc(C(C)C)n2c2ccccc21`, -9.5%.
